High-throughput results from PubChem.
12-hLO inh: inhibitors of human 12-lipoxygenase (ALOX12); P18054; purified 12-hLO, xylenol orange hydroperoxide absorbance; Potency, µM (highest dose often 57.1 µM), for the others: at the highest dose activity change, negative = inhibition, usual class: inhibitors; hit rate 0.12% among 150,000; AID 1452; also: potency is read from the fitted curve at half-maximal effect; nearly all actives have a fitted effect of over 55% in size
Target sequence (P18054 whole entry, looked up): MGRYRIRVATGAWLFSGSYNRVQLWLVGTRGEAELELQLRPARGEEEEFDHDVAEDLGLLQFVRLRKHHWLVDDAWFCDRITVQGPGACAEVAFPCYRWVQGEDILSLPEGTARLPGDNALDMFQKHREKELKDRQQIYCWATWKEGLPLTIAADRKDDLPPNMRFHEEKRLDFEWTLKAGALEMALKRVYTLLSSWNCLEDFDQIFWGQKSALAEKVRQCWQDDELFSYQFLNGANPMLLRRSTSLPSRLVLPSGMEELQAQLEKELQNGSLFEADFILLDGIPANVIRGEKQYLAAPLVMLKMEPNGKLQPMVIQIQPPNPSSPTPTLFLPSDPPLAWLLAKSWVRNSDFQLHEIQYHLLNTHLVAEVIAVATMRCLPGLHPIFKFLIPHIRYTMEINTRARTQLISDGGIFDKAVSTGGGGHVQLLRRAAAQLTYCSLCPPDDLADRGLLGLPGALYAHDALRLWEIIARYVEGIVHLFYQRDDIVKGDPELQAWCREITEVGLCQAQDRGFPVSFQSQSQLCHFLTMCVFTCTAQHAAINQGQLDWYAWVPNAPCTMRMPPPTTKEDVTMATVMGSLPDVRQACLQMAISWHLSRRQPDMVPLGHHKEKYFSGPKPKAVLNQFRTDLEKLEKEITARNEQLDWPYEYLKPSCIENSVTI
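Hydroperoxide formation by human 12-lipoxygenase from 40 uM arachidonic acid was followed colorimetrically via ferric-xylenol orange complex, using the 573/405 nm absorbance ratio. Enzyme concentration was 150 nM, with 30 min reaction at room temperature.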
PNC inhibitor: perinucleolar compartment assembly inhibition | PC3M PTB-GFP, PNC prevalence imaging, 16 h; active compounds read low | activity change (PNC), negative = inhibition, % at 10 µM | hit rate 3.1% among 140,000;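 active = readout at or below -70, meaning at least 70% loss of cells showing the perinucleolar compartment, a nuclear body marking cancer cells; inconclusive = readout between -30 and a set limit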;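 also: plate controls were DMSO wells for no effect and camptothecin positive control wells for full effect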
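Read-out is percentage of cells bearing a perinucleolar compartment, from automated 20x imaging of fixed, Hoechst-stained PC3M PTB-GFP cells. Cells were seeded 4 h, then exposed 16 h to compound (23 nl of library stock) in duplicate plates.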
ALDH1A1 block: blocks purified human ALDH1A1 activity; Purified ALDH1A1, NADH fluorescence, propionaldehyde substrate; Potency, µM (top dose mostly 75.3 µM), inactives show at the top dose activity, negative = inhibition, most hits filed as inhibitors; P00352; hit rate 7.3% among 220,000; active = well fitted inhibition curve with a large enough effect, not every such curve was filed as active; inconclusive = small, poorly fitted or top-dose-only effect, or another doubt; inactive = no such curve, though single readings can be large or run the other way;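 also: potency is read from the fitted curve at half-maximal effect; plate controls were no enzyme wells and a reference inhibitor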
HPGD block: inhibitors of human 15-hydroxyprostaglandin dehydrogenase (HPGD); Potency, µM, without a hit: at the top dose activity change, negative = inhibition, hits mostly inhibitors; AID 894; hit rate 4.3% among 150,000; purified HPGD, NADH fluorescence kinetic, PGE2 substrate; P15428; active = well fitted inhibition curve with a large enough effect, not every such curve was filed as active; inconclusive = small, poorly fitted or top-dose-only effect, or another doubt; inactive = no such curve, though single readings can be large or run the other way; also: potency is read from the fitted curve at half-maximal effect
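NADH formation kinetics: reaction with 30 uM PGE2 and 1 mM NAD+ (final), 20 nM enzyme, Tris-HCl pH 8 with Tween 20, after 15 min compound preincubation at room temperature. Fluorescence change, last versus first of five reads.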
GLA inh pH 4.5: alpha-galactosidase A (human) inhibition, pH 4.5. P06280. purified enzyme, 4-MU-alpha-Gal fluorescence, pH 4.5. activity change, negative = inhibition, % at 105 µM. 230,000 tested, under 10 active;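 also: 0% = full activity with enzyme and -100% = basal without enzyme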
aGal spleen mod: inhibitors or activators of human alpha-galactosidase in spleen homogenate; P06280; human spleen homogenate, 4MU-alpha-Gal fluorescence, 40 min; Potency, µM (series often up to 80 µM), for inactives: at the top dose activity change, negative = inhibition, most hits filed as inhibitors; hit rate 0.008% among 240,000; AID 2107;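 also: potency is read from the fitted curve at half-maximal effect; 0% = enzyme with vehicle and -100% = no enzyme basal signal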
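Spleen homogenate 1 ug + cpd (titration) + 4-MU-alpha-D-galactopyranoside 1 mM; 37C 40 min; 50 mM citrate/phosphate pH 5.0, 0.01% Tween-20; stop pH 10; fluorescence 365/440; AC50 via Hill.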
Active calls of the source: *; u = inconclusive; x = not tested or not shown. Hits are enriched below; roughly 10% of the tested compounds scored in any of these assays. Unless noted, calls follow the shape of the dose curve; as a rule, active = well fitted curve in the direction sought with a large enough effect; inconclusive = small, poorly fitted or top-dose-only effect, or another doubt; inactive = no such curve, though single readings can be large; an effect the other way counts as inactive or inconclusive. Unless noted, % is scaled to controls: 0 for no effect and ±100 for the full control effect.

SMILES	12-hLO inh	PNC inhibitor	ALDH1A1 block	HPGD block	GLA inh pH 4.5	aGal spleen mod
CCc1nc(NCCCCCO)c2nnn(Cc3ccccc3F)c2n1	-4.5%	-1.5	1.41µM*	-7.1%	-3.6	-4.3%
CCOC(=O)c1sc(N)c(C(=O)OCC)c1COC(=O)C1CC(=O)N(Cc2ccco2)C1 (centres undefined)	-9.8%	41.1	20µM*	-20.9%	-5.4	13.0%
CCOC(=O)c1ccc(N2CCN(c3ccccc3F)CC2)c(NC(=O)Nc2cccc(OC)c2)c1	0.3%	u	u	u	u	1.6%
N#Cc1c(-c2ccccc2)no[n+]1[O-]	-2.9%	x	5.01µM*	-10.8%	-1.4	17.1%
CCOc1ccc(/C=N/n2c(SC)nnc2-c2ccccc2)cc1OCC	-2.4%	-2.6	4.9%	-7.1%	4.6	3.1%
CCn1nnnc1SCC(=O)c1cc(OC)ccc1OC	-8.8%	-5.0	14.1µM*	-21.8%	4.6	5.3%
O=S(=O)(Nc1ncccn1)c1ccc(NC(=S)NCc2ccco2)cc1	x	x	u	x	-0.8	u
O=C(Nc1ccc(OC(F)F)c(Cl)c1)C(c1ccccc1)c1ccccc1	1.8%	u	14.1µM*	-4.0%	0.3	6.7%
S=C(NCCc1ccccc1)N1CCN(Cc2ccccc2)CC1	-6.7%	29.3	7.94µM*	2.5%	-7.7	1.1%
COc1cc(S(=O)(=O)Nc2ccc3cn[nH]c3c2)ccc1Cl	x	x	-15.1%	x	6.4	-10.7%
CCc1cc(C(C)=O)c(O)cc1OCCCCCC(C)(C)c1nn[nH]n1	-3.6%	x	u	20µM*	-4.6	6.6%
CCCC(=O)c1ccc(N2CCN(C(=O)c3ccccc3)CC2)c(F)c1	-2.5%	15.3	u	-22.0%	4.7	6.2%
O=C(NCCCn1ccnc1)c1ccc(N2CCCCC2)c([N+](=O)[O-])c1	x	x	7.94µM*	x	-1.4	4.2%
CN1CCc2c1nc1ccccc1c2N=C1CCCN1Cc1ccccc1	-3.9%	u	u	-27.9%	5.5	-11.3%
Cn1c2c(c(=O)n(C)c1=O)C(c1ccccc1F)C(C#N)=C(N)O2 (centres undefined)	x	x	u	x	3.7	7.2%
C=CCc1cccc(/C=N/NC(=O)CNc2cccc3ccccc23)c1O	5.9%	-84.1*	u	-25.3%	1.9	11.4%
Cc1ccccc1NC(=O)CC1(c2ccc(N(C)C)cc2)C(=O)c2ccccc2C1=O	-1.3%	-90.2*	12.6µM*	-19.6%	-2.8	2.5%
